Experimental findings from PubChem BioAssay (NCI) are described below.

Compounds without any hit were thinned out: in the full panel of roughly 83,000, 20% have a hit.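 Step 1: grow cells in 96-well plates. Step 2: add test compound at a single concentration. Step 3: incubate 48 h. Step 4: record percent growth.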 Unmarked numbers belong to inactive results. Activity calls are given as the source filed them. The calls were made as follows: active = growth percent below 10; inactive = the rest.

Test systems include SK-MEL-2 melanoma; EKVX NSCLC; SN12C renal; UO-31 renal; TK-10 renal; ACHN renal; CAKI-1 renal; A498 renal; CCRF-CEM leukemia; MOLT-4 leukemia.
Assay in all cases: NCI-60 one-dose screen, 48 h (100 = growth as untreated, 0 = no growth, -100 = all killed)
What all share (details): 10 µM unless noted

With `CC(=O)OC1Oc2cc(C)c(C)cc2-c2oc(=O)c(-c3cc4ccc(N(C)C)cc4oc3=O)cc21` (stereo not given), the growth in the test on SK-MEL-2 melanoma is 92.4%; in the test with EKVX NSCLC, 41.5%; in the test on SN12C renal, 84.2%; with UO-31 renal, 51.4%; in the test with TK-10 renal, 89.6%; in the test on ACHN renal, 103%. In addition, the growth with CAKI-1 renal is 65.4%; in the test with A498 renal it was 57.8%; in the test on CCRF-CEM leukemia, 54.9%; with MOLT-4 leukemia, -17.4% (active).

For the compound `CCN(CC)c1ccc(/C=C/C2=[N+](C)c3ccccc3C2(C)C)cc1`, the growth with SK-MEL-2 melanoma was -1.48% (active); with EKVX NSCLC, 0.0796% (active); with SN12C renal it was 1.41% (active); in the test on UO-31 renal, 22.1%; with TK-10 renal, 28.7%; with ACHN renal, -1.03% (active). Further, the growth in the test with CAKI-1 renal was -8.77% (active); with A498 renal, 50.7%; with CCRF-CEM leukemia, 7.5% (active); in the test on MOLT-4 leukemia it was 15.1%.

Take `Cn1c2ccccc2c2c3[nH]c(=O)[nH]c(=O)c3c3c4ccccc4n(C)c3c21`: the growth in the test with SK-MEL-2 melanoma is 67%; in the test with EKVX NSCLC, 29%; with SN12C renal, 33.7%; in the test with UO-31 renal, 11.8%; in the test with TK-10 renal, 36.4%; in the test on ACHN renal, 7.31% (active). Moreover, the growth in the test on CAKI-1 renal was 41.5%; in the test on A498 renal, -4.05% (active); in the test on CCRF-CEM leukemia, 52.9%; with MOLT-4 leukemia, 49.4%.

`COc1ccc(-c2nn(-c3ccccc3)cc2/C=C/C(=O)OCc2cn(-c3ccc(F)c(Cl)c3)nn2)cc1`: the growth in the test on SK-MEL-2 melanoma is 86.9%; with EKVX NSCLC it was 101%; in the test on SN12C renal it was 80.1%; in the test with UO-31 renal, 43%; with TK-10 renal, 118%; in the test with ACHN renal, 83.3%. In addition, the growth in the test with CAKI-1 renal was 79.2%; in the test with A498 renal, 77.3%; in the test with CCRF-CEM leukemia, 101%; with MOLT-4 leukemia, 71.2%.

On to `COc1ccc(C(=O)/C=C/c2c[n+](=O)c3ccc(F)cc3n2[O-])cc1`, for which the growth in the test on SK-MEL-2 melanoma is 112%; in the test with EKVX NSCLC, 92%; in the test with SN12C renal, 96.2%; in the test on UO-31 renal, 87.8%; with TK-10 renal, 106%; in the test with ACHN renal it was 102%. Moreover, the growth in the test with CAKI-1 renal is 95.2%; in the test on A498 renal it was 109%; in the test with CCRF-CEM leukemia, 95.9%; with MOLT-4 leukemia it was 107%.

For the compound `C=C1CCC2C3(C)COC(c4ccc(SC)cc4)OC3CCC2(C)C1C/C=C1/C(=O)OCC1O` (stereo not given), the growth in the test with SK-MEL-2 melanoma is 64.8%; in the test on EKVX NSCLC it was 56.1%; with SN12C renal, 65.6%; with UO-31 renal, 60.7%; in the test with TK-10 renal it was 101%; in the test with ACHN renal it was 74.2%. The growth was 75.3% with CAKI-1 renal, 96.7% in the test with A498 renal, 2.76% (active) with CCRF-CEM leukemia and 5.06% (active) in the test with MOLT-4 leukemia.

In the case of `O=C1C(Cl)=C(Cl)C(=O)c2c1nc1n2CCCC1`, the growth in the test on SK-MEL-2 melanoma is 88.1%; in the test on EKVX NSCLC, 95.9%; with SN12C renal, 96.5%; in the test on UO-31 renal, 88.8%; in the test on TK-10 renal, 60%; with ACHN renal, -8.54% (active). Further, the growth was 100% with CAKI-1 renal, 76.2% in the test with A498 renal, 11.7% in the test on CCRF-CEM leukemia and 9.16% (active) in the test on MOLT-4 leukemia.

Take `Cc1ccc2c(c1)n([O-])c1cc(Cl)ccc1[n+]2=O`: the growth in the test with SK-MEL-2 melanoma was 92.5%; in the test on EKVX NSCLC it was 94.6%; with SN12C renal, 100%; in the test with UO-31 renal, 88.9%; in the test on TK-10 renal, 130%; with ACHN renal, 114%. Moreover, the growth with CAKI-1 renal is 111%; in the test with A498 renal it was 87.9%; with CCRF-CEM leukemia it was 34.9%; with MOLT-4 leukemia it was -9.08% (active).

Turning to `COc1ccc(S(=O)(=O)NCCNc2nccc(-c3c(-c4cccc(N)c4)nc4sccn34)n2)cc1`, the growth was 108% in the test on SK-MEL-2 melanoma; 95.4% with EKVX NSCLC; 95.7% in the test on SN12C renal; 83.2% in the test with UO-31 renal; 115% in the test on TK-10 renal; 95.3% in the test on ACHN renal. For the same compound, the growth in the test on CAKI-1 renal is 93.8%; in the test on A498 renal, 91.6%; in the test on CCRF-CEM leukemia, 101%; in the test on MOLT-4 leukemia it was 99%.

As for `Clc1cccc(Nc2nc(Nc3cnc4ccccc4c3)c3[nH]cnc3n2)c1`, the growth in the test on SK-MEL-2 melanoma was 81.1%; in the test on EKVX NSCLC it was 41.3%; in the test with SN12C renal it was 61.2%; with UO-31 renal, 60.7%; in the test on TK-10 renal, 114%; in the test with ACHN renal, 73.5%. Further, the growth in the test on CAKI-1 renal was 59%; in the test with A498 renal, 60%; in the test on CCRF-CEM leukemia it was 84.8%; in the test with MOLT-4 leukemia it was 90.6%.

Take `CCOC(=O)c1c2ncccc2n2c(=O)n(-c3ccc(Cl)cc3)nnc12`: the growth in the test on SK-MEL-2 melanoma was 108%; in the test on EKVX NSCLC, 68.7%; in the test on SN12C renal, 103%; in the test with UO-31 renal, 61%; with TK-10 renal it was 154%; in the test with ACHN renal it was 77.9%. Moreover, the growth in the test on CAKI-1 renal is 73.9%; with A498 renal it was 106%; in the test on CCRF-CEM leukemia, 72%; in the test on MOLT-4 leukemia it was 86.8%.

As to `O=[N+]([O-])c1cccc(-c2nc3sccn3c2-c2ccnc(NCCNS(=O)(=O)c3ccc(C(F)(F)F)cc3)n2)c1`, the growth in the test with SK-MEL-2 melanoma is 26.9%; with EKVX NSCLC, 39.5%; with SN12C renal, 33%; in the test on UO-31 renal it was 17.3%; with TK-10 renal, 57.9%; in the test on ACHN renal it was 22.5%. The growth was 30.3% in the test on CAKI-1 renal, 36.6% in the test on A498 renal, 20.2% in the test on CCRF-CEM leukemia and 18.2% in the test on MOLT-4 leukemia.

As for `C[C@@H]1CC[C@@H]2[C@@H]1[C@H](OC(=O)/C=C/c1ccccc1)[C@]1(c3ccccc3)C[C@@H](OC(=O)CO)[C@@]2(C)O1`, the growth in the test with SK-MEL-2 melanoma was 97.7%; in the test with EKVX NSCLC, 88.4%; in the test with SN12C renal, 21.8%; in the test with UO-31 renal, -68.1% (active); in the test on TK-10 renal, 98.6%; with ACHN renal it was 4.8% (active). The growth in the test with CAKI-1 renal was 15.4%; in the test with A498 renal, -22.3% (active); in the test with CCRF-CEM leukemia, 93%; with MOLT-4 leukemia, 92.1%.

As for `O=C(CN1CCN(c2cc3c(cc2F)c(=O)c(C(=O)O)cn3C2CC2)CC1)Nc1cc(=O)[nH]c(=O)[nH]1`, the growth in the test on SK-MEL-2 melanoma was 107%; in the test on EKVX NSCLC it was 92%; with SN12C renal, 97.7%; with UO-31 renal, 79.7%; in the test on TK-10 renal, 100%; in the test on ACHN renal, 100%. In addition, the growth with CAKI-1 renal is 95.4%; in the test with A498 renal, 100%; with CCRF-CEM leukemia, 109%; with MOLT-4 leukemia it was 102%.

As to `CN(C)c1ccc(/C=C(\C#N)c2nc3ccccc3s2)cc1`, the growth is 106% with SK-MEL-2 melanoma; 89.5% in the test on EKVX NSCLC; 104% with SN12C renal; 90.7% in the test with UO-31 renal; 121% in the test on TK-10 renal; 101% in the test with ACHN renal. For the same compound, the growth in the test on CAKI-1 renal was 89.2%; with A498 renal, 112%; with CCRF-CEM leukemia, 81.8%; in the test on MOLT-4 leukemia it was 96.4%.
